# Experiments:
# Experiment in all cases: DAPPL (digital affinity profiling via proximity ligation, sequencing); 10 mM Tris-HCl pH 7.5, 50 mM NaCl, 1 mM DTT, 4% glycerol, room temperature, 30 min; GST-TFs on glutathione beads, 16-mer random dsDNA library, 0.1% formaldehyde crosslink after washing; high values mean tight binding
# [1] = target: T1, FLI1 (Homo sapiens, UniProt Q01543 1-452); details: protein: recombinant; tags: N-terminal GST; dsDNA, one strand shown
# T1 sequence: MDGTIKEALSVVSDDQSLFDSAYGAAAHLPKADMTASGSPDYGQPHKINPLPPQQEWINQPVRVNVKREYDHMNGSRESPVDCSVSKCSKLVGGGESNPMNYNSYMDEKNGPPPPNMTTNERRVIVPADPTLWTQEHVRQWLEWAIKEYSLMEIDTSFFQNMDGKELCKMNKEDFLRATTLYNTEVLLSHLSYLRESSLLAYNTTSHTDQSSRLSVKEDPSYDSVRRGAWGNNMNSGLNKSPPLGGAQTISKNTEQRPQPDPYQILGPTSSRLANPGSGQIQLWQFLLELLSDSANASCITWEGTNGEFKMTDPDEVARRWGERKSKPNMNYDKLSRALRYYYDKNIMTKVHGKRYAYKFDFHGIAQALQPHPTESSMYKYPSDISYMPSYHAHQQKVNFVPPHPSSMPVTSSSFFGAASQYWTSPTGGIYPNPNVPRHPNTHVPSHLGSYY
# Outline: (§1)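 Each value of binding signal is a hexamer's read frequency for a factor divided by the same hexamer's frequency in the tag-only sample. Barcoded, bead-captured GST fusions of human transcription factors made in yeast were pooled with that sample and incubated with 200 nmole of a random double-stranded 16-mer DNA library in Tris/NaCl/DTT/glycerol buffer at room temperature for 30 min. Washing, 0.1% formaldehyde crosslinking, proximity ligation, PCR and Illumina NextSeq500 sequencing followed.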
# [2] = target: T2, ELK1 (Homo sapiens, UniProt P19419 1-428); details: protein: recombinant; tags: N-terminal GST; dsDNA, one strand shown
# T2 sequence: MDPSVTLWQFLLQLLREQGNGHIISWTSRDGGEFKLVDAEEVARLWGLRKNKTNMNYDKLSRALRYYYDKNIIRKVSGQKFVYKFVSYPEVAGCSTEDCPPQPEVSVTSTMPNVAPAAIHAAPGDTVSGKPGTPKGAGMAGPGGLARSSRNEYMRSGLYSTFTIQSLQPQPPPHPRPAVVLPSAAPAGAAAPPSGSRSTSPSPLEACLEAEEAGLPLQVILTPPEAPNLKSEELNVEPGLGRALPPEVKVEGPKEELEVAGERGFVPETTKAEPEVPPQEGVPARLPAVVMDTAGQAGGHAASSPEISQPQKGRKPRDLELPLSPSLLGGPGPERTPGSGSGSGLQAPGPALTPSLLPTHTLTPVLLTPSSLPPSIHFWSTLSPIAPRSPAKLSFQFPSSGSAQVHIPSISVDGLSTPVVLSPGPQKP
# Outline: as §1
# [3] = target: T3, GABPA (Homo sapiens, UniProt Q06546 1-454); details: protein: recombinant; tags: N-terminal GST; dsDNA, one strand shown
# T3 sequence: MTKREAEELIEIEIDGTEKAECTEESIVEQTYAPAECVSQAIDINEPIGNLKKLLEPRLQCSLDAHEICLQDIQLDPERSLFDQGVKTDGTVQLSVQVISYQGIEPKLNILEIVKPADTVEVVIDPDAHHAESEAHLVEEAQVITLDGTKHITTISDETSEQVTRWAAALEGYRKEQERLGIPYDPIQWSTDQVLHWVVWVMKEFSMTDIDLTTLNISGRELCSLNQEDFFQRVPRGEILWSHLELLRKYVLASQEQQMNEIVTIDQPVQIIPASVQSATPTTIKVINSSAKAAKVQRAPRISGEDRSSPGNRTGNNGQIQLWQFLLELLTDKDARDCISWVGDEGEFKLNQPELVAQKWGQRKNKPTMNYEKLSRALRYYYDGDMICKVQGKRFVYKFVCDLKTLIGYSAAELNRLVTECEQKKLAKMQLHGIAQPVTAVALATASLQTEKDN
# Outline: as §1
# [4] = target: T4, ERG (Homo sapiens, UniProt P11308 1-479); details: protein: recombinant; tags: N-terminal GST; dsDNA, one strand shown
# T4 sequence: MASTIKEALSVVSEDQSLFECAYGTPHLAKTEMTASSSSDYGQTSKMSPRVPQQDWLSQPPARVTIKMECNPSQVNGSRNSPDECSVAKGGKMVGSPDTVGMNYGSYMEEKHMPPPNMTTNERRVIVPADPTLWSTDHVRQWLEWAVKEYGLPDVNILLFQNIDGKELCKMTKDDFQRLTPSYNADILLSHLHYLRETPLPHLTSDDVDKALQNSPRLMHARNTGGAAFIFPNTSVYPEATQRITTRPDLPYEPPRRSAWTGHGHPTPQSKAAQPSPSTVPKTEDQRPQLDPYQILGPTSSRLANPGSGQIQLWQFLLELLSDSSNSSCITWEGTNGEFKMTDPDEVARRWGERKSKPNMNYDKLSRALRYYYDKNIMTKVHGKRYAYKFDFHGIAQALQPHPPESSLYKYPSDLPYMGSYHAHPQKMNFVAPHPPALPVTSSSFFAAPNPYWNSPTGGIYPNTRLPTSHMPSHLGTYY
# Outline: as §1
# [5] = target: ELF1 (Homo sapiens, UniProt P32519 1-619); details: protein: recombinant; tags: N-terminal GST; dsDNA, one strand shown
# Outline: as §1
# [6] = target: T5, EHF (Homo sapiens, UniProt Q9NZC4 1-300); details: protein: recombinant; tags: N-terminal GST; dsDNA, one strand shown
# T5 sequence: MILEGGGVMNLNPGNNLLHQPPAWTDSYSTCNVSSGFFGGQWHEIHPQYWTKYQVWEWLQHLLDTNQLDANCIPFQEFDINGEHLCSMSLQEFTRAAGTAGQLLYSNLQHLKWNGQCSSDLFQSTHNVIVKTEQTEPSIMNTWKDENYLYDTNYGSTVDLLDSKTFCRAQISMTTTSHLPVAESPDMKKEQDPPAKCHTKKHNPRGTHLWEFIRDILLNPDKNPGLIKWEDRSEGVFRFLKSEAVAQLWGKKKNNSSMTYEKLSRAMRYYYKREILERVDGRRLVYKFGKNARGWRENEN
# Outline: as §1
# [7] = target: SPI1 (Homo sapiens, UniProt P17947 1-270); details: protein: recombinant; tags: N-terminal GST; dsDNA, one strand shown
# Outline: as §1
# [8] = target: SPIB (Homo sapiens, UniProt Q01892 1-262); details: protein: recombinant; tags: N-terminal GST; dsDNA, one strand shown
# Outline: as §1
# [9] = target: T6, ELK3 (Homo sapiens, UniProt P41970 1-407); details: protein: recombinant; tags: N-terminal GST; dsDNA, one strand shown
# T6 sequence: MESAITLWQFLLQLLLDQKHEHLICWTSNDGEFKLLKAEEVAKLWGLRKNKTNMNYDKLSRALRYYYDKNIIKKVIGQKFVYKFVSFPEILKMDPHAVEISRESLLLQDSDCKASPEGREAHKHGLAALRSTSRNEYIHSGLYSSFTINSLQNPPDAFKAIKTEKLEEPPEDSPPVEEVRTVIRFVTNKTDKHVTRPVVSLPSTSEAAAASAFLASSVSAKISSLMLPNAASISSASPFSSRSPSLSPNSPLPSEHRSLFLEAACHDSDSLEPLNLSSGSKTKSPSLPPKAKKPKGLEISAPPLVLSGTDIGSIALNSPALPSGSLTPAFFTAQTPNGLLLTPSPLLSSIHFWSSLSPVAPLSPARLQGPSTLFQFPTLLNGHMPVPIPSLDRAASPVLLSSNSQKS
# Outline: as §1
# [10] = target: T7, FEV (Homo sapiens, UniProt Q99581 1-238); details: protein: recombinant; tags: N-terminal GST; dsDNA, one strand shown
# T7 sequence: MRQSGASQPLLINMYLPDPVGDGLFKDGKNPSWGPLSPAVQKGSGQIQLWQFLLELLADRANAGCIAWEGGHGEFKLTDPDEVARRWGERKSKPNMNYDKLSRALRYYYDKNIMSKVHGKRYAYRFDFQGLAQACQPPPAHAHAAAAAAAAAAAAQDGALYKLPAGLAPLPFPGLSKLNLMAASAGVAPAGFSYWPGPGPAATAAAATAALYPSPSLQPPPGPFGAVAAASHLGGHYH
# Outline: as §1
# [11] = target: ETV5 (Homo sapiens, UniProt P41161 1-510); details: protein: recombinant; tags: N-terminal GST; dsDNA, one strand shown
# Outline: as §1
# [12] = target: HSF1 (Homo sapiens, UniProt Q00613 1-529); details: protein: recombinant; tags: N-terminal GST; chain copies: 3; dsDNA, one strand shown
# Outline: as §1
# [13] = target: T8, SPIC (Homo sapiens, UniProt Q8N5J4 1-248); details: protein: recombinant; tags: N-terminal GST; dsDNA, one strand shown
# T8 sequence: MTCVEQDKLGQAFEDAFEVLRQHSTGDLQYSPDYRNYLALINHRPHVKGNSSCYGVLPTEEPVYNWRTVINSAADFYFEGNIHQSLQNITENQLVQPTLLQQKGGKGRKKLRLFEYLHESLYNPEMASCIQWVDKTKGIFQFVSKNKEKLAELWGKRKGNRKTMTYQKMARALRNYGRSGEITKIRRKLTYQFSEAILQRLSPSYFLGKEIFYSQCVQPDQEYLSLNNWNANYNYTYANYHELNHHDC
# Outline: as §1
# [14] = target: ELF4 (Homo sapiens, UniProt Q99607 1-663); details: protein: recombinant; tags: N-terminal GST; dsDNA, one strand shown
# Outline: as §1
# [15] = target: T9, ELK4 (Homo sapiens, UniProt P28324-2 1-405); details: protein: recombinant; tags: N-terminal GST; dsDNA, one strand shown
# T9 sequence: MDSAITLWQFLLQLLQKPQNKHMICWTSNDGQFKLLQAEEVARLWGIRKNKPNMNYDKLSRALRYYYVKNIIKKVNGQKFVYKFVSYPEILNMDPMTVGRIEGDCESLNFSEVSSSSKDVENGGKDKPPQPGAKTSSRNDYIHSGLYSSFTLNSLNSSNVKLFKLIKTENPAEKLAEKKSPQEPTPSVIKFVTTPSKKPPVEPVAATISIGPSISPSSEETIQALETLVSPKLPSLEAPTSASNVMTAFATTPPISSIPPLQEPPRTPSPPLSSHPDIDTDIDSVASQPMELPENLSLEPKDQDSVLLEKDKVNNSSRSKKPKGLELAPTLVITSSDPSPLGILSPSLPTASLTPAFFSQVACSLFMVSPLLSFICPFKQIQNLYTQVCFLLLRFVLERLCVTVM
# Outline: as §1
# [16] = target: T10, ETV2 (Homo sapiens, UniProt O00321 1-342); details: protein: recombinant; tags: N-terminal GST; dsDNA, one strand shown
# T10 sequence: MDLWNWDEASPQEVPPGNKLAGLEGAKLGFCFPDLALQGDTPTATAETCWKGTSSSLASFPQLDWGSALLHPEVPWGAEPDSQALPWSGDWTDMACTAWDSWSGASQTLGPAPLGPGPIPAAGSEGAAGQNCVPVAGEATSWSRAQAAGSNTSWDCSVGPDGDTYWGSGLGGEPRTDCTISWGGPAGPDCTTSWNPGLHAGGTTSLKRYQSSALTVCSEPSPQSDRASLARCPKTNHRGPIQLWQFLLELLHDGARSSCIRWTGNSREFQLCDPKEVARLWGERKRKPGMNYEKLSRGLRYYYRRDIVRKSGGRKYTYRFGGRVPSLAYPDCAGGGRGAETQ
# Outline: as §1
# [17] = target: T11, ELF3 (Homo sapiens, UniProt P78545 1-371); details: protein: recombinant; tags: N-terminal GST; dsDNA, one strand shown
# T11 sequence: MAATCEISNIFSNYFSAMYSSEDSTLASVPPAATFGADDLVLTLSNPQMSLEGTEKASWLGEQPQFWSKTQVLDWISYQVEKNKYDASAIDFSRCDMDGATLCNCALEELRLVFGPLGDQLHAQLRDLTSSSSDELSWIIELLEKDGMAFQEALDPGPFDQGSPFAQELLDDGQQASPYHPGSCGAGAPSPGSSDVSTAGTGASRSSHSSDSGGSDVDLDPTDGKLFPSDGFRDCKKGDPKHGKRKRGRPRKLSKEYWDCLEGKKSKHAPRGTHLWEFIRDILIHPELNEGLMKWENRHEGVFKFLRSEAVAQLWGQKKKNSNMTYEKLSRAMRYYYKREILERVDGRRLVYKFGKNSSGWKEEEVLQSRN
# Outline: as §1
# [18] = target: CRX (Homo sapiens, UniProt O43186 1-299); details: protein: recombinant; tags: N-terminal GST; dsDNA, one strand shown
# Outline: as §1
# [19] = target: ETV1 (Homo sapiens, UniProt P50549 1-477); details: protein: recombinant; tags: N-terminal GST; dsDNA, one strand shown
# Outline: as §1
# Chain of ELF1 (P32519 whole entry): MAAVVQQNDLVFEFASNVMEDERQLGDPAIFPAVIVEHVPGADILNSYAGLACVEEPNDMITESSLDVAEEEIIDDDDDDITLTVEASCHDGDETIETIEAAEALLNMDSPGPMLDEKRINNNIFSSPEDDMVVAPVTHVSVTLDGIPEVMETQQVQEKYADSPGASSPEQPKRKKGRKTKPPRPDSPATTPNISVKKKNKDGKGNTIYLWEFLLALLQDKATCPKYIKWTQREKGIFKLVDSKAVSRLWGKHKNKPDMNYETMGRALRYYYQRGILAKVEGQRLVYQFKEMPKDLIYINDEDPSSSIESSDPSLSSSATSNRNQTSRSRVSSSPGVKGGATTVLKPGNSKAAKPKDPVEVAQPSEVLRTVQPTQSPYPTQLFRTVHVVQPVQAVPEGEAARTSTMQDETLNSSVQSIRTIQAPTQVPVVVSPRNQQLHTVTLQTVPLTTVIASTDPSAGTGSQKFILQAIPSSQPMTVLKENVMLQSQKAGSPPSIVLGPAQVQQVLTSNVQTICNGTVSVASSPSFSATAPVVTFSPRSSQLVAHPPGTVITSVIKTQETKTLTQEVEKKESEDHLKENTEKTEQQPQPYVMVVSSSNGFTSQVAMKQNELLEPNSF
# Chain of ETV1 (P50549 whole entry): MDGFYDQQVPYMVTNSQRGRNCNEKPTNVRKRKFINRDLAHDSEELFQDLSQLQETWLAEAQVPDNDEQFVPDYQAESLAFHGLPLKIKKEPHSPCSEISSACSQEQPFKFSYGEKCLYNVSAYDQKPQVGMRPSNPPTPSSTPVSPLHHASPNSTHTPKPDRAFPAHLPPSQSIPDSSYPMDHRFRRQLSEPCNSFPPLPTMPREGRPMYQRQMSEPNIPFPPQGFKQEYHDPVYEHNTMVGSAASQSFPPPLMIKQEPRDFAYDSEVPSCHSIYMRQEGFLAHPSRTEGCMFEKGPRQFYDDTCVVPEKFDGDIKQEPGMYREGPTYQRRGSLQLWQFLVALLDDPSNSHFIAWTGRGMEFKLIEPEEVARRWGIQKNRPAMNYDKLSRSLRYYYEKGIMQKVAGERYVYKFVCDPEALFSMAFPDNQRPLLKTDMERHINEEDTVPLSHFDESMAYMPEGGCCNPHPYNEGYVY
# Chain of ETV5 (P41161 whole entry): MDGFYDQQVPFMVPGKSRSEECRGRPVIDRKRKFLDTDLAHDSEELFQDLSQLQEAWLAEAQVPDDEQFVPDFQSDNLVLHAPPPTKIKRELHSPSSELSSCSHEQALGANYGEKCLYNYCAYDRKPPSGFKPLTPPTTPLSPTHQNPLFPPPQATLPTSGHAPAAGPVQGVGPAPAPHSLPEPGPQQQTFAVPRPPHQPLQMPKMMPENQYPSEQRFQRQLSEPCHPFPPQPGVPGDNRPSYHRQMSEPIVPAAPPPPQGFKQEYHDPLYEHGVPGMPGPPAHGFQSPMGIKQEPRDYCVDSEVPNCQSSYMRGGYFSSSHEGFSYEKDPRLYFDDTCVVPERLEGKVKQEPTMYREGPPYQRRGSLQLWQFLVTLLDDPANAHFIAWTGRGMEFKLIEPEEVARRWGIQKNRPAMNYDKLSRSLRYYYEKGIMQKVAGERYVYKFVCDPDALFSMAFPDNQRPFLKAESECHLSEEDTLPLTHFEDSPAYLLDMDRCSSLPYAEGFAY
# Chain of ELF4 (Q99607 whole entry): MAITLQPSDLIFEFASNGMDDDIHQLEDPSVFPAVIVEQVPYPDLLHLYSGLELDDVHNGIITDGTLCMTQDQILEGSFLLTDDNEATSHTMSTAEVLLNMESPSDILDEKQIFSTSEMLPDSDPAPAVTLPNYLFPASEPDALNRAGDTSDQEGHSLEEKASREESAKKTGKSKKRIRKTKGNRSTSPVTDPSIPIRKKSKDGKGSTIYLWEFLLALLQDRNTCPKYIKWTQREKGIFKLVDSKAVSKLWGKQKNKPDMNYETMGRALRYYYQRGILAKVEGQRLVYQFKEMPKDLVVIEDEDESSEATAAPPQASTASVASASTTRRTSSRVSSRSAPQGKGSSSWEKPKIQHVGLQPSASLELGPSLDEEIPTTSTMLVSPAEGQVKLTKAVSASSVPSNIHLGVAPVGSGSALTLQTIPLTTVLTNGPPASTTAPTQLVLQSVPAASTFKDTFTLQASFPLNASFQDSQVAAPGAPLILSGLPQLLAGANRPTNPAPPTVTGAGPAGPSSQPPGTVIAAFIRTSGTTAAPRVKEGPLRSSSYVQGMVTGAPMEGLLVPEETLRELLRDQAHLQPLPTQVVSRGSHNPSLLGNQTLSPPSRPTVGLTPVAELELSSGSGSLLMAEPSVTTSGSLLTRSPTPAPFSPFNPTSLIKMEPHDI
# Chain of SPIB (Q01892 whole entry): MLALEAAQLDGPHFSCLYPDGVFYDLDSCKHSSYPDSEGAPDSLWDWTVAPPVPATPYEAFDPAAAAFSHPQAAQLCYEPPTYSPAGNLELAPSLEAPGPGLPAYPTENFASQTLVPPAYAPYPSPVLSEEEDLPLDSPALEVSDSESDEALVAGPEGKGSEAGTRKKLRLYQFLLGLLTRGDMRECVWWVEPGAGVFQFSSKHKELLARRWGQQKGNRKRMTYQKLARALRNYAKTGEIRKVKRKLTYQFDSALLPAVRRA
# Chain of HSF1 (Q00613 whole entry): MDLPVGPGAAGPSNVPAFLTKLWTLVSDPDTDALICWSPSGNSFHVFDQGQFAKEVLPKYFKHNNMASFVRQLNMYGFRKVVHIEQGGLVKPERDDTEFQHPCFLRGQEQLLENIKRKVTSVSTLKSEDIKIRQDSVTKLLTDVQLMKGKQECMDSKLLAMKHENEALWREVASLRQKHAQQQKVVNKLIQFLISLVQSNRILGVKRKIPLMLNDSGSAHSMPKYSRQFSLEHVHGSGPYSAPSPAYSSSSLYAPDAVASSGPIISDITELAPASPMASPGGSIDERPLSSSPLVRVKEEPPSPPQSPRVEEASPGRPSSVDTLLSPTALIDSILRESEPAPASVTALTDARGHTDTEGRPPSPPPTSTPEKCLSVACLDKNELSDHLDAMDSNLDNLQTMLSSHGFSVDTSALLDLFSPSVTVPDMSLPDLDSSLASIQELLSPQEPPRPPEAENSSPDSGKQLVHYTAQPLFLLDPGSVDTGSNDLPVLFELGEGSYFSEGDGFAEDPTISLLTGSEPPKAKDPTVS
# Chain of CRX (O43186 whole entry): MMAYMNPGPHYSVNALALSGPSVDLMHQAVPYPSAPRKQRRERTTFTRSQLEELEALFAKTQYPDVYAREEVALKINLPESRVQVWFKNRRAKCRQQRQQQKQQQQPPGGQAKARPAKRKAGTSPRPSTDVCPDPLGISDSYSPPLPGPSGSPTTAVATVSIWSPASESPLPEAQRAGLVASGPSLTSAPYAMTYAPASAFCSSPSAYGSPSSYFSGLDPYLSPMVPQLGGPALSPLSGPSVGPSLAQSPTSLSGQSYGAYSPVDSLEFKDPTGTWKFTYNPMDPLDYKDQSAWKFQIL
sequence,measurement,setting,value
AATTCA,binding signal,[1],"1.29 fold enrichment (6-mer frequency, TF over GST control)"
same,binding signal,[2],"1.23 fold enrichment (6-mer frequency, TF over GST control)"
same,binding signal,[3],"1.35 fold enrichment (6-mer frequency, TF over GST control)"
same,binding signal,[4],"1.33 fold enrichment (6-mer frequency, TF over GST control)"
same,binding signal,[5],"1.31 fold enrichment (6-mer frequency, TF over GST control)"
same,binding signal,[6],"1.27 fold enrichment (6-mer frequency, TF over GST control)"
same,binding signal,[7],"1.29 fold enrichment (6-mer frequency, TF over GST control)"
same,binding signal,[8],"1.33 fold enrichment (6-mer frequency, TF over GST control)"
same,binding signal,[9],"1.47 fold enrichment (6-mer frequency, TF over GST control)"
same,binding signal,[10],"1.24 fold enrichment (6-mer frequency, TF over GST control)"
same,binding signal,[11],"1.34 fold enrichment (6-mer frequency, TF over GST control)"
same,binding signal,[12],"1.34 fold enrichment (6-mer frequency, TF over GST control)"
same,binding signal,[13],"1.32 fold enrichment (6-mer frequency, TF over GST control)"
same,binding signal,[14],"1.33 fold enrichment (6-mer frequency, TF over GST control)"
same,binding signal,[15],"1.26 fold enrichment (6-mer frequency, TF over GST control)"
same,binding signal,[16],"1.36 fold enrichment (6-mer frequency, TF over GST control)"
same,binding signal,[17],"1.35 fold enrichment (6-mer frequency, TF over GST control)"
same,binding signal,[18],"1.39 fold enrichment (6-mer frequency, TF over GST control)"
same,binding signal,[19],"1.23 fold enrichment (6-mer frequency, TF over GST control)"
